ELG1 genotoxic = inducers of genotoxicity in HEK293T ELG1-luciferase cells; HEK293T ELG1-luciferase reporter, luminescence, 16 h; Potency, µM (top dose mostly 46 µM), hits mostly activators; AID 504466; 1.3% of 330,000 active; note: nearly all actives have a fitted effect of over 60% in size
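Reporter readout depends on ELG1 protein level, which increases with genetic stress. After 16 hr compound exposure at 37 °C, luciferase activity was quantified using ONE-Glo.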
FLuc modulator = counter-screen for miR-21 project: firefly luciferase inhibitors or activators; P08659; purified FLuc, Km substrates, luminescence inhibition; Potency, µM (titrated, usually from 57.5 µM), actives largely listed as inhibitors; 6.9% of 360,000 active; AID 588342; note: nearly all actives have a fitted effect of over 55% in size
Target sequence (P08659 whole entry, looked up): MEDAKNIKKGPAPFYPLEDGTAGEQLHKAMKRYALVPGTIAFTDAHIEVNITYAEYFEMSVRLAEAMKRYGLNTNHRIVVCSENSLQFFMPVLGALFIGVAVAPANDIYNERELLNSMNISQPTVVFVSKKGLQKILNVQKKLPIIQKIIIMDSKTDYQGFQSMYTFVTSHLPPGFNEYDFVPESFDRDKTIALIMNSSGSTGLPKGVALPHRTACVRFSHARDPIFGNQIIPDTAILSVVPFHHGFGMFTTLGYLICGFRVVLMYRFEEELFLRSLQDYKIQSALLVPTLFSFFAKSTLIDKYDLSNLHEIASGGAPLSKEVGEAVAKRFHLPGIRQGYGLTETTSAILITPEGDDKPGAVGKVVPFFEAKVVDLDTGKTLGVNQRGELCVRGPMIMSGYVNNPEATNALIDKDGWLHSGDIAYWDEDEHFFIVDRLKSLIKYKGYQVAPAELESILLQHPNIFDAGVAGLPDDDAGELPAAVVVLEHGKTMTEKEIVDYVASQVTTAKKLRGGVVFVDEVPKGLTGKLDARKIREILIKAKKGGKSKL
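Purified P. pyralis luciferase, 10 nM final, with Km-level 10 uM D-luciferin and 10 uM ATP in 50 mM Tris acetate pH 7.5, 10 mM Mg acetate, 0.01% Tween-20, 0.05% BSA; 6-point qHTS titration about 60 µM downward; luminescence read.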
SMN2 splice enh = increases expression of the SMN2 splice variant | Potency, µM (series often up to 46.1 µM), most hits filed as activators | 2.8% of 210,000 active | HEK293 SMN2-luciferase splicing reporter, luminescence, 30-36 h; note: nearly all actives have a fitted effect of over 55% in size
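HEK293 cells carry an SMN2 minigene-luciferase reporter in which exon 7 inclusion puts luciferase in frame. Cells were seeded at 2000 cells/well, attached for 10-12 hours, then exposed to compounds for 30-36 hours at 37C before ONE-Glo luminescence.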
ELG1 repair inh = ELG1-dependent DNA repair inhibition. HEK293T ELG1-luciferase reporter, luminescence, 16 h; DNA damage induced by 5-fluorouridine. Potency, µM (titrated, usually from 46.1 µM), actives largely listed as inhibitors. 2.3% of 330,000 active. AID 504467; note: nearly all actives have a fitted effect of over 55% in size
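Cells (2,000 per well) received 5-fluorouridine plus test compound or DMSO and were incubated 16 hr at 37 °C, 5% CO2. Luciferase activity was read by luminescence 30 min after ONE-Glo addition; signal suppression marked inhibition of damage-induced ELG1 function.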
Rab9 prom act = Rab9 promoter activation; Huh7 Rab9 promoter-luciferase reporter, luminescence, 24 h; Potency, µM (doses to about 9.22 µM), usual class: activators; 2.8% of 320,000 active; AID 485297; note: nearly all actives have a fitted effect of over 60% in size
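Rab9 promoter-driven luciferase in stably transfected Huh7 cells; 1500 cells/well rested 2 h, exposed to compound in DMSO for 24 h at 37 °C, 5% CO2. Luminescence read 10 min after adding luciferase reagent at ambient temperature.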
NPC1 promoter act = activators of NPC1 promoter | Huh7 NPC1 promoter luciferase reporter, 24 h | Potency, µM (doses to about 9.22 µM), actives largely listed as activators | 2.4% of 320,000 active; note: nearly all actives have a fitted effect of over 60% in size
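Huh7 reporter cells (NPC1 promoter driving luciferase) are dosed with compound for 24 h at 37 °C, 5% CO2; luciferase detection reagent is then added and luminescence measured after 10 min at ambient temperature.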
Of the large screens only hits and unclear results are named; the others gave an inactive call. The list is not random: actives were taken first. Their share in the collection is about 9.2%. Calls come from the whole dose curve; as a rule, active = well fitted curve in the direction sought with a large enough effect; inconclusive = small, poorly fitted or top-dose-only effect, or another doubt; inactive = no such curve, though single readings can be large; an effect the other way counts as inactive or inconclusive.

Cc1nn(C)c(C)c1/C=N/N=C1\CCC2C3CCc4cc(O)ccc4C3CCC12C (stereo not drawn)	ELG1 repair inh inconclusive
O=C(O)/C=C/c1cccc(OCc2ccccc2)c1	FLuc modulator 13.5µM, ELG1 repair inh inconclusive
Cc1ccc(C(=O)Nc2cccc(-c3cnc4ccccc4n3)c2)cc1	FLuc modulator inconclusive
CCc1nnc(NS(=O)(=O)c2ccc(N/C=C\C(=O)c3ccc(C)cc3)cc2)s1	FLuc modulator 19µM, ELG1 repair inh inconclusive
COc1ccccc1N1CCN(C(=O)CSc2ccccc2)CC1	ELG1 genotoxic inconclusive, FLuc modulator inconclusive, ELG1 repair inh inconclusive, Rab9 prom act inconclusive
Cc1cc(=O)[nH]c(SCC(=O)Nc2ccc(Cl)cn2)n1	none
Cc1ccc(N/N=C2\CCS(=O)(=O)c3sccc32)cc1	FLuc modulator 16.9µM
COc1cccc(C(=O)Nc2ccncc2)c1OC	none (no result: SMN2 splice enh)
CC(=O)Nc1ccc(N=Nc2ccccc2)cc1	ELG1 genotoxic 10µM, FLuc modulator 6µM, SMN2 splice enh 10µM, ELG1 repair inh inconclusive, Rab9 prom act 2.8µM, NPC1 promoter act 2.8µM
Cc1ccc(S(=O)(=O)N2CCN(C(=O)CC(C)C)CC2)cc1	ELG1 genotoxic inconclusive, FLuc modulator 15.1µM, ELG1 repair inh inconclusive, Rab9 prom act 1.12µM, NPC1 promoter act 3.98µM (no result: SMN2 splice enh)
O=C(Nc1ccc(S(=O)(=O)N2CCc3ccccc32)cc1)c1ccc2c(c1)OCO2	ELG1 genotoxic 23.1µM, ELG1 repair inh inconclusive
COc1ccc(-c2nc(-c3ccccc3)oc2Nc2ccccc2C)cc1	none (no result: ELG1 genotoxic, FLuc modulator, ELG1 repair inh, Rab9 prom act, NPC1 promoter act)
CCOc1cccc(C(=O)Nc2ccc3[nH]ncc3c2)c1	ELG1 genotoxic inconclusive, FLuc modulator 5.36µM, ELG1 repair inh inconclusive, Rab9 prom act 2µM, NPC1 promoter act 2.82µM (no result: SMN2 splice enh)
CCOc1cc(Cl)c(NC(C)=O)cc1OCC	none
COc1cccc(N2CCN(C(=O)CN3CCSc4ccc(S(=O)(=O)N(C)C)cc43)CC2)c1	none (no result: ELG1 genotoxic, SMN2 splice enh, ELG1 repair inh, Rab9 prom act, NPC1 promoter act)
COc1ccc(N2C(=O)c3ccccc3NC2c2ccc(OC)c(Cn3cc([N+](=O)[O-])cn3)c2)cc1 (stereo not drawn)	ELG1 repair inh inconclusive, Rab9 prom act inconclusive, NPC1 promoter act 2.82µM (no result: SMN2 splice enh)
O=C(Nc1cccnc1Cl)c1cc(-c2ccc(O)cc2)on1	ELG1 genotoxic inconclusive, FLuc modulator inconclusive (no result: SMN2 splice enh)
COc1ccc(-c2noc(COc3cc(C)c(Br)c(C)c3)n2)cc1OC	none (no result: ELG1 genotoxic, ELG1 repair inh, Rab9 prom act, NPC1 promoter act)
O=C1c2ccccc2NC(c2ccco2)N1/N=C/c1ccco1 (stereo not drawn)	SMN2 splice enh inconclusive, ELG1 repair inh inconclusive, Rab9 prom act inconclusive
Cc1ccc2nc(-c3ccc(-c4ccccn4)s3)cn2c1	ELG1 genotoxic 1.64µM, FLuc modulator 0.19µM, ELG1 repair inh inconclusive, Rab9 prom act 0.398µM, NPC1 promoter act 0.447µM (no result: SMN2 splice enh)
Cc1cc(C)cc(NC(=O)C(C)N2Cc3ccccc3C2=O)c1 (stereo not drawn)	none (no result: ELG1 genotoxic, SMN2 splice enh, ELG1 repair inh, Rab9 prom act, NPC1 promoter act)
COc1ccc(C(=O)Nc2ccc3c(c2)nc(CCNC(C)=O)n3C)cc1	ELG1 genotoxic 18.4µM, FLuc modulator 12µM, SMN2 splice enh inconclusive, ELG1 repair inh inconclusive, Rab9 prom act inconclusive, NPC1 promoter act 2.82µM
Cc1ccc(CSc2nnc(CC(=O)Nc3ccc(C)cc3)n2C)cc1	none
Brc1ccccc1-c1nnc(-c2cccnc2)o1	ELG1 genotoxic 18µM, FLuc modulator 15µM, ELG1 repair inh inconclusive, Rab9 prom act inconclusive, NPC1 promoter act inconclusive
Cc1ccsc1/C=C1\SC(=S)N(CC2CCCO2)C1=O (stereo not drawn)	ELG1 genotoxic inconclusive, FLuc modulator 10.7µM, ELG1 repair inh inconclusive, Rab9 prom act inconclusive
CN(C)S(=O)(=O)c1cccc(C(=O)Nc2cc(Cl)ccc2O)c1	FLuc modulator 13µM, Rab9 prom act inconclusive, NPC1 promoter act inconclusive
Cc1ccc(Cl)cc1NC(=O)C1CCCN(S(=O)(=O)c2c(C)noc2C)C1 (stereo not drawn)	ELG1 repair inh inconclusive (no result: ELG1 genotoxic)
O=C(O)c1ccc2c3n(nc2c1)-c1ccc(Cl)cc1CO3	FLuc modulator 1.9µM, Rab9 prom act inconclusive, NPC1 promoter act inconclusive (no result: SMN2 splice enh)
CC(C)C(=O)OCC(=O)NCc1ccccc1Cl	FLuc modulator 17µM, NPC1 promoter act inconclusive
COC(=O)[C@@]1(Cc2ccc(F)cc2)[C@H]2c3cc(C(=O)N4CCCC4)n(Cc4ccccn4)c3C[C@H]2CN1C(=O)c1ccccc1	none (no result: ELG1 genotoxic, FLuc modulator, ELG1 repair inh, Rab9 prom act, NPC1 promoter act)
